The source of these data is PubChem BioAssay (EPA / NIEHS).

Experiment [1] deals with PGR (gene 5241) (UniProt P06401). As to the kind of experiment: TOX21_PR_BLA_Followup_Antagonist_ratio: Tox21 HEK293 Progesterone Receptor (PR) Antagonism Beta-lactamase Follow-Up Assay, Ratio (AID 2283934; active = hit-call score of the fitted dose curve at least 0.9, where 1 is the maximum;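 note: PR-UAS-bla HEK293T cells stimulated with 1 nM R5020 agonist for 16 hr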). In a few lines:
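Cells are plated, rested 6 hr, then dosed with test compound in DMSO and challenged with 1 nM promegestone. After 16 hr incubation, substrate loading for 2 h at room temperature precedes fluorescence reading; viability is measured in the same wells.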

Experiment [2] can be described thus: TOX21_PR_BLA_Followup_Antagonist_viability: Viability Assessment in the Tox21 HEK293 Progesterone Receptor (PR) Antagonism Beta-lactamase Follow-Up Assay (AID 2283936; active = hit-call score of the fitted dose curve at least 0.9, where 1 is the maximum;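 note: cells exposed to compound with R5020 agonist for 16 h; hits lower the luminescence signal meaning cytotoxicity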). Summed up:
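PR-UAS-bla HEK293T cells in medium with 2% charcoal-stripped FBS were treated with compounds plus R5020 for 16 hr at 37C. After the beta-lactamase read, CellTiter-Glo was added to the same wells and luminescence read after 30 min at room temperature.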

Experiment [3] in a line: CEETOX_H295R_DOC_noMTC: CeeTox H295R High-throughput Steroidogenesis Assay for DOC, maximum tolerated concentration (MTC) filtered results only (AID 2283918). The settings on record: actives raise or lower the signal. Summed up: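 H295R cells prestimulated 48 h with 10 uM forskolin, then exposed 48 h to chemical in 0.1% DMSO. 11-Deoxycorticosterone in medium measured by MTBE extraction and HPLC-MS/MS; bidirectional fit vs DMSO, no MTC filter.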

A short description of experiment [4]: CEETOX_H295R_ESTRADIOL_noMTC: CeeTox H295R High-throughput Steroidogenesis Assay for Estradiol, maximum tolerated concentration (MTC) filtered results only (AID 2283919). To be noted: actives raise or lower the signal. Summed up: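 Readout: dansyl-derivatized estradiol quantified by LC-MS/MS in medium from H295R cells dosed 48 h (0.1% DMSO) following 48 h forskolin (10 uM) prestimulation. Gain or loss of signal fitted against DMSO; no MTC filtering applied.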

Experiment [5] is described as follows: CEETOX_H295R_PROG_noMTC: CeeTox H295R High-throughput Steroidogenesis Assay for Progesterone (PROG), maximum tolerated concentration (MTC) filtered results only (AID 2283920). To be noted: actives raise or lower the signal. Summed up:
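Readout: medium progesterone by MTBE extraction, reverse-phase C18 HPLC, ESI-positive MS/MS. Human H295R cells, 10 uM forskolin pretreatment 48 h, chemical 48 h in 0.1% DMSO. Gain or loss fitted against DMSO baseline.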

The nature of experiment [6]: CEETOX_H295R_ESTRONE_noMTC: CeeTox H295R High-throughput Steroidogenesis Assay for Estrone, maximum tolerated concentration (MTC) filtered results only (AID 2283921). The settings on record: actives raise or lower the signal. Summed up:
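Estrone in spent medium, quantified by tandem MS following dansyl chloride derivatization, after 48 h chemical exposure (0.1% DMSO) of forskolin-prestimulated (10 uM, 48 h) H295R cells; concentrations not MTC-filtered, bidirectional fit against DMSO.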

The nature of experiment [7]: CEETOX_H295R_TESTO_noMTC: CeeTox H295R High-throughput Steroidogenesis Assay for Testosterone (TESTO), maximum tolerated concentration (MTC) filtered results only (AID 2283924). The settings on record: actives raise or lower the signal. Summed up:
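Medium testosterone, measured by HPLC-MS/MS after liquid-liquid extraction, was fitted in both directions relative to DMSO without MTC filtering. Adrenal H295R cells received 48 h chemical exposure (0.1% DMSO final) after 48 h forskolin (10 uM) prestimulation; viability by MTT.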

The nature of experiment [8]: TOX21_PR_BLA_Followup_Agonist_viability: Viability Assessment in the Tox21 HEK293 Progesterone Receptor (PR) Agonism Beta-lactamase Follow-Up Assay (AID 2283935; active = hit-call score of the fitted dose curve at least 0.9, where 1 is the maximum;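 note: signal loss means lower viability so actives are cytotoxic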). In a few lines: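 Cells were plated in medium with 2% charcoal-stripped FBS and rested 6 hr. Compounds in DMSO were then added for 16 hr at 37C, followed by the FRET substrate step and CellTiter-Glo luminescence after 30 min.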

Experiment [9] deals with PGR (gene 5241) (UniProt P06401). Briefly: TOX21_PR_LUC_Followup_Antagonist: Tox21 HEK293 Progesterone Receptor (PR) Antagonism Luciferase Follow-Up Assay (AID 2283938; active = hit-call score of the fitted dose curve at least 0.9, where 1 is the maximum;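 note: curve fitted upward as signal gain over DMSO baseline despite antagonist label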). In a few lines:
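HEK293-PR-A-luc cells, 3,000/well, preincubated 5 h at 37C before compound addition in DMSO; 16 h compound exposure at 37C. ONE-Glo luciferase luminescence read after 30 min at room temperature, fitted relative to DMSO baseline.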

Experiment [10] deals with Thyroid hormone receptor alpha (Rattus norvegicus) + Thyroid hormone receptor beta (Rattus norvegicus) (UniProt P18113+P63059). Briefly: TOX21_TR_LUC_GH3_Agonist_Followup: Tox21 GH3 Thyroid Hormone Receptor Agonism Luciferase Follow-Up Assay (AID 2283939; active = hit-call score of the fitted dose curve at least 0.9, where 1 is the maximum). In a few lines:
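Agonist-mode confirmatory run: 15 concentrations (5 nM to 92 uM final) on GH3 rat pituitary cells, 24 h at 37C/5% CO2, T3 as positive control. Luminescence read with ONE-Glo after 30 min.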

Records with an inconclusive call do not appear. Calls of active or inactive are those of the source. Rule for the calls, unless noted: active = hit-call score of the fitted dose curve at least 0.9, where 1 is the maximum; inactive = score below 0.9.

Chain of PGR (gene 5241) (P06401 whole entry, looked up): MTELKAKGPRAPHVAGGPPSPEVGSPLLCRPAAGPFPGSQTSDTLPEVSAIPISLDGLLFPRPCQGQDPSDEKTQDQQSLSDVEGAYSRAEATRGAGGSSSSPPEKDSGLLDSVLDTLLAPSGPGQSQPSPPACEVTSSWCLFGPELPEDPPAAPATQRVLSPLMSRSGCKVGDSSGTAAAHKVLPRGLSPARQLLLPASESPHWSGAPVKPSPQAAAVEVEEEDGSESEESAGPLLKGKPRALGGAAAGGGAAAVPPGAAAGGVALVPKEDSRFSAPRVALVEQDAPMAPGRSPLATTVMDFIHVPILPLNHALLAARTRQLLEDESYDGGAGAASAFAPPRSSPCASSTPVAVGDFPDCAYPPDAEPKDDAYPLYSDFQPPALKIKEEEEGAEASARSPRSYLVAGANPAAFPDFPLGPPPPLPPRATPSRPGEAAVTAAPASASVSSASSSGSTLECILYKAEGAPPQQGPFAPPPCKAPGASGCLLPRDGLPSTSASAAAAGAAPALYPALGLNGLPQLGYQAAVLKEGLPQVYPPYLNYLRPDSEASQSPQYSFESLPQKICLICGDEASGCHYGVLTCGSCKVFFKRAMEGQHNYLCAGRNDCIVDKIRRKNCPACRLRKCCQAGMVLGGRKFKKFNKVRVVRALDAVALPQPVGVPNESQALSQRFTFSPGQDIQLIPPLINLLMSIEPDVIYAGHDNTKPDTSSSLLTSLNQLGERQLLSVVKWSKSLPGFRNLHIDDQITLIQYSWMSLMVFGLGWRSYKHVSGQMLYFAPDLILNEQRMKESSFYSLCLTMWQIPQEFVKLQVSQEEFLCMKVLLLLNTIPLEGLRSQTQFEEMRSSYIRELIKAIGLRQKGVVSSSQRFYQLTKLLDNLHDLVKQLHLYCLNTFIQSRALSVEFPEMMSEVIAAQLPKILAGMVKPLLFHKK
Chain of Thyroid hormone receptor alpha (Rattus norvegicus) + Thyroid hormone receptor beta (Rattus norvegicus) (P63059 whole entry, looked up): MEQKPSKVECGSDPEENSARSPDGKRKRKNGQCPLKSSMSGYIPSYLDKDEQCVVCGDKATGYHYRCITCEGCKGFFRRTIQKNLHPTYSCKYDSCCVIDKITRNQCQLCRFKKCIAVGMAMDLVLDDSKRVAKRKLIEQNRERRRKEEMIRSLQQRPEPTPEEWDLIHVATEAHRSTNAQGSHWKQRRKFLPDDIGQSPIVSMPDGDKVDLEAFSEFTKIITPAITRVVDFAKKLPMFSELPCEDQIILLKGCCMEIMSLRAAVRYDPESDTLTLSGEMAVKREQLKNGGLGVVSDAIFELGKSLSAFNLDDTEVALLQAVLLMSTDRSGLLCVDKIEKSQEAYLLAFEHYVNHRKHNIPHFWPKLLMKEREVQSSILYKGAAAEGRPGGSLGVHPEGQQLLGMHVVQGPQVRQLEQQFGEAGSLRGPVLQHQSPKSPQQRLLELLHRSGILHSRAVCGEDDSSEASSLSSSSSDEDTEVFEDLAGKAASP
Chain of Thyroid hormone receptor alpha (Rattus norvegicus) + Thyroid hormone receptor beta (Rattus norvegicus) (P18113 whole entry, looked up): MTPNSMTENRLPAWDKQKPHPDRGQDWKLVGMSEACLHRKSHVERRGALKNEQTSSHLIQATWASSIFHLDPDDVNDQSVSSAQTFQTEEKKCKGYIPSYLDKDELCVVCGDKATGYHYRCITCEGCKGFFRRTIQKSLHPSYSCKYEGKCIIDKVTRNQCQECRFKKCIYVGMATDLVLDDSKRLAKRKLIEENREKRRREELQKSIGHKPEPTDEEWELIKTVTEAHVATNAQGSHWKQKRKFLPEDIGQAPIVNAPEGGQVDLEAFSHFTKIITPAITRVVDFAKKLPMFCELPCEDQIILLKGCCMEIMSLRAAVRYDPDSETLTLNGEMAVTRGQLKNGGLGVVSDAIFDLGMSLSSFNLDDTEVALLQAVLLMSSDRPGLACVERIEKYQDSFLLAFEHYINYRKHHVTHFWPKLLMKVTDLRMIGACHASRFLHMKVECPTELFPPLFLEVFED

With `NC(=O)N(O)[C@@H]1COc2cc(OCc3ccccc3)ccc21`, the outcome in [1] and in experiment [2] was inactive.
In the case of `Cc1nc(-c2ccccn2)ncc1C(=O)Nn1cc(C)c2cc(F)ccc21`, the values for the AC50 in experiment [3], in [5] and in [7] were 5.19 µM (active), 3.34 µM (active) and 11.5 µM (active), respectively. Moreover, the compound was classed as inactive in experiment [4] and in experiment [6].
With `c1ccc2cc3ccccc3cc2c1`, the compound was classed as inactive in [3], in [4], in experiment [5] and in experiment [6].
For the compound `CC(C)C(=O)Nc1ccc([N+](=O)[O-])c(C(F)(F)F)c1`, the AC50 in experiment [1] is 46.1 µM (active). The compound was called inactive in experiment [8], in [2] and in experiment [9].
Turning to `O=S(=O)(O)c1ccc(N=Nc2c(O)ccc3cc(S(=O)(=O)O)ccc23)cc1`, the compound was called inactive in experiment [3] and in experiment [5].
With `Cn1c(=O)c2[nH]cnc2n(C)c1=O`, the result in experiment [10] was inactive.
